We go through ten compounds from PubChem BioAssay (EPA / NIEHS).

Molecules are shown by their SMILES. Active and inactive are the calls of the source. Rule for the calls: active = hit-call score of the fitted dose curve at least 0.9, where 1 is the maximum; inactive = score below 0.9.

Read-out in test [1]: Urokinase-type plasminogen activator receptor (uPAR), PLAUR (gene 5329)
The test is described as follows: BSK_BE3C_uPAR: BioMAP Diversity Plus: BE3C Assay for Urokinase-type plasminogen activator receptor (uPAR) Biomarker Activity (AID 2283039).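 For outcome: uPAR protein level measured by ELISA on the cells; cells exposed to compound for one day before measurement.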 As to conditions: primary human bronchial epithelial cells; actives raise or lower the signal. A digest of the protocol: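 Human bronchial epithelial primary cells; chemical exposure 24 h; uPAR by ELISA; bidirectional fit vs DMSO control.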

Read-out in test [2]: Interleukin-6 (IL6), IL6 (gene 3569)
Briefly: BSK_CASM3C_IL6: BioMAP Diversity Plus: CASM3C Assay for Interleukin-6 (IL6) Biomarker Activity for (AID 2283040). As to conditions: primary human coronary artery smooth muscle cells; actives raise or lower the signal.

Read-out in test [3]: Tissue plasminogen activator (tPA), PLAT (gene 5327)
Briefly: BSK_BE3C_tPA: BioMAP Diversity Plus: BE3C Assay for Tissue plasminogen activator (tPA) Biomarker Activity (AID 2283041).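 For outcome: tPA level quantified by ELISA one day after compound addition.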 As to conditions: primary human bronchial epithelial cells; actives raise or lower the signal. A digest of the protocol:
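Primary human lung bronchial epithelial cultures receive test chemical; after 24 h, tPA is quantified by ELISA, and gain or loss of signal is fitted bidirectionally relative to DMSO baseline.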

Read-out in test [4]: Interleukin-8 (IL8), CXCL8 (gene 3576)
Briefly: BSK_CASM3C_IL8: BioMAP Diversity Plus: CASM3C Assay for Interleukin-8 (IL8) Biomarker Activity (AID 2283042).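 Note: IL-8 protein level quantified by ELISA.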 As to conditions: primary human coronary artery smooth muscle cells; actives raise or lower the signal.

Read-out in test [5]: Human Leukocyte Antigen - DR isotype (HLADR), HLA-DRA (gene 3122)
The test is described as follows: BSK_CASM3C_HLADR: BioMAP Diversity Plus: CASM3C Assay for Human Leukocyte Antigen - DR isotype (HLADR) Biomarker Activity (AID 2283043).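 Note: cell-surface HLA-DR protein level quantified by ELISA.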 The note with it: primary human coronary artery smooth muscle cells; actives raise or lower the signal.

Read-out in test [6]: Macrophage colony-stimulating factor (MCSF), CSF1 (gene 1435)
The test is described as follows: BSK_CASM3C_MCSF: BioMAP Diversity Plus: CASM3C Assay for Macrophage colony-stimulating factor (MCSF) Biomarker Activity (AID 2283044).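 Note: M-CSF protein amount quantified by ELISA after 24 h exposure.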 As to conditions: primary human coronary artery smooth muscle cells; actives raise or lower the signal.

Read-out in test [7]: Low-density lipoprotein receptor (LDLR), LDLR (gene 3949)
The test is described as follows: BSK_CASM3C_LDLR: BioMAP Diversity Plus: CASM3C Assay for Low-density lipoprotein receptor (LDLR) Biomarker Activity (AID 2283045).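 Note: LDLR protein level on the cell surface quantified by ELISA.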 As to conditions: primary human coronary artery smooth muscle cells; actives raise or lower the signal.

Read-out in test [8]: Monocyte Chemoattractant Protein-1 (MCP1), CCL2 (gene 6347)
Briefly: BSK_CASM3C_MCP1: BioMAP Diversity Plus: CASM3C Assay for Monocyte Chemoattractant Protein-1 (MCP1) Biomarker Activity (AID 2283046).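 Note: MCP-1 level quantified by ELISA 24 h after dosing.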 As to conditions: primary human coronary artery smooth muscle cells; actives raise or lower the signal.

Test [9] can be described thus: BSK_CASM3C_Proliferation: Cell Proliferation Assessment in the BioMAP Diversity Plus: CASM3C Assay (AID 2283047).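 Note: sulforhodamine B total protein stain as relative cell number at 560 nm; sub-confluent cells exposed 48 h before staining; fitted both ways against DMSO so gain or loss of cell number.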 As to conditions: primary human coronary artery smooth muscle cells.
Read-out in test [10]: Monokine induced gamma interferon (MIG), CXCL9 (gene 4283)
Briefly: BSK_CASM3C_MIG: BioMAP Diversity Plus: CASM3C Assay for Monokine induced gamma interferon (MIG) Biomarker Activity (AID 2283048).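 Note: MIG protein level measured by ELISA.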 The note with it: primary human coronary artery smooth muscle cells; actives raise or lower the signal.

Read-out in test [11]: serum amyloid A (SAA), SAA1 (gene 6288)
The test is described as follows: BSK_CASM3C_SAA: BioMAP Diversity Plus: CASM3C Assay for serum amyloid A (SAA) Biomarker Activity (AID 2283049).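 Note: SAA protein level quantified by ELISA.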 As to conditions: primary human coronary artery smooth muscle cells; actives raise or lower the signal.

Test [12] in a line: BSK_CASM3C_SRB: Viability Assessment in the BioMAP Diversity Plus: CASM3C Assay (AID 2283050).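 Note: total protein by SRB staining as cytotoxicity measure in parallel cultures; cells exposed to compound for 24 h.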 The note with it: primary human coronary artery smooth muscle cells.
Read-out in test [13]: Thrombomodulin, THBD (gene 7056)
The test is described as follows: BSK_CASM3C_Thrombomodulin: BioMAP Diversity Plus: CASM3C Assay for Thrombomodulin Biomarker Activity (AID 2283051).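 Note: thrombomodulin protein level measured by ELISA 24 h after dosing.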 As to conditions: primary human coronary artery smooth muscle cells; actives raise or lower the signal.

Read-out in test [14]: Tissue Factor, F3 (gene 2152)
The test is described as follows: BSK_CASM3C_TissueFactor: BioMAP Diversity Plus: CASM3C Assay for Tissue Factor Biomarker Activity (AID 2283052).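 Note: cell surface tissue factor protein level read by ELISA.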 As to conditions: primary human coronary artery smooth muscle cells; actives raise or lower the signal.

Read-out in test [15]: Interferon-gamma inducible Protein 10 (IP10), CXCL10 (gene 3627)
Briefly: BSK_hDFCGF_IP10: BioMAP Diversity Plus: hDFCGF Assay for Interferon-gamma inducible Protein 10 (IP10) Biomarker Activity (AID 2283053). The note with it: primary human foreskin fibroblasts; actives raise or lower the signal. A digest of the protocol: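 Primary foreskin fibroblasts, human; 24 h compound exposure; IP-10 by ELISA; bidirectional fit vs DMSO.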

Read-out in test [16]: Urokinase-type plasminogen activator receptor (uPAR), PLAUR (gene 5329)
Briefly: BSK_CASM3C_uPAR: BioMAP Diversity Plus: CASM3C Assay for Urokinase-type plasminogen activator receptor (uPAR) Biomarker Activity (AID 2283054).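 Note: cell-surface uPAR protein level quantified by ELISA.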 The note with it: primary human coronary artery smooth muscle cells; actives raise or lower the signal.

Read-out in test [17]: Vascular cell adhesion molecule 1 (VCAM1), VCAM1 (gene 7412)
The test is described as follows: BSK_CASM3C_VCAM1: BioMAP Diversity Plus: CASM3C Assay for Vascular cell adhesion molecule 1 (VCAM1) Biomarker Activity (AID 2283055).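 Note: VCAM-1 protein level quantified by ELISA on the cells.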 The note with it: primary human coronary artery smooth muscle cells; actives raise or lower the signal.

Read-out in test [18]: Epidermal growth factor receptor (EGFR), EGFR (gene 1956)
Briefly: BSK_hDFCGF_EGFR: BioMAP Diversity Plus: hDFCGF Assay for Epidermal growth factor receptor (EGFR) Biomarker Activity (AID 2283057). As to conditions: primary human foreskin fibroblasts; actives raise or lower the signal. A digest of the protocol:
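hDFCGF system, primary human foreskin fibroblasts; compound 24 h; EGFR measured by ELISA; DMSO = negative control/baseline; bidirectional fitting.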

Read-out in test [19]: Interleukin-8 (IL8), CXCL8 (gene 3576)
Briefly: BSK_hDFCGF_IL8: BioMAP Diversity Plus: hDFCGF Assay for Interleukin-8 (IL8) Biomarker Activity (AID 2283058). The note with it: primary human foreskin fibroblasts; actives raise or lower the signal. The method in brief: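 ELISA read-out of IL-8 from primary human foreskin fibroblast cultures taken 24 h after dosing; values are bidirectional fits relative to DMSO vehicle.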

For orientation: AC50 means the concentration at which the activity in the assay is half-maximal. As for `CCOc1cc(C(C)(C)C)ccc1C1COC(c2c(F)cccc2F)=N1` (stereo not given), the AC50 in test [1] is 6.6 µM (active); in test [3] it was 22.1 µM (active); in test [8] it was 32.5 µM (active); in test [9] it was 33 µM (active); in [12] it was 25 µM (active); in [13], 22.8 µM (active). For the same compound, the half-maximal activity concentration (AC50) in test [15] was 20 µM (active); in test [16], 5.08 µM (active); in test [18] it was 11.8 µM (active); in [19], 20.4 µM (active). Moreover, the result in test [2], in [4], in test [5], in test [6], in test [7] and in test [10] was inactive. The result in [11], in test [14] and in test [17] was inactive.
For `CN=C=S`, the outcome in test [1], in [2], in [3], in test [4], in test [5] and in [6] was inactive. For the same compound, the result in test [7], in test [8], in [9], in test [10], in [11] and in test [12] was inactive. Also, the result in [13], in [14], in test [16], in test [17] and in test [19] was inactive. In addition, the AC50 in test [15] is 16.6 µM (active); in [18], 5.42 µM (active).
For the compound `CC1(C)C(C(=O)OC(C#N)c2cccc(Oc3ccccc3)c2)C1(C)C` (stereo not given), the outcome in test [1], in test [3], in test [4], in test [5], in test [6] and in test [7] was inactive. Besides, the outcome in test [8], in test [10], in test [11], in test [12], in test [14] and in test [15] was inactive. In addition, the result in [16], in test [17], in [18] and in test [19] was inactive. Moreover, the AC50 in test [2] was 30.9 µM (active); in test [9] it was 13.2 µM (active); in test [13], 16 µM (active).
On to `Cn1c(-c2ccccc2)cc(-c2ccccc2)[n+]1C`, for which the result in [1], in test [2], in test [3], in test [4], in test [5] and in test [6] was inactive. Besides, the outcome in test [7], in [8], in test [9], in test [10], in [11] and in test [12] was inactive. Further, the outcome in test [13], in [14], in test [15], in test [16], in [17] and in test [18] was inactive. For the same compound, the outcome in test [19] was inactive.
Consider `CC(C)Nc1nc(Cl)nc(NC(C)C)n1`, for which the result in test [1], in test [2], in test [3], in test [4], in test [5] and in test [6] was inactive. The result in test [7], in [8], in test [9], in [10], in test [11] and in test [12] was inactive. Moreover, the outcome in test [13], in [14], in test [15], in [17], in test [18] and in test [19] was inactive. The AC50 in [16] was 13.6 µM (active).
Take `CNC(=O)N(C)c1nnc(C(C)(C)C)s1`: the outcome in [1], in [2], in test [3], in [4], in [5] and in test [6] was inactive. The outcome in test [7], in [8], in test [9], in [10], in test [11] and in test [12] was inactive. Besides, the outcome in test [13], in test [14], in test [15], in test [16], in test [17] and in test [18] was inactive. Moreover, the outcome in test [19] was inactive.
As to `Nc1c(Cl)c(F)nc(OCC(=O)O)c1Cl`, the outcome in [1], in [2], in test [3], in test [4], in test [5] and in test [6] was inactive. For the same compound, the outcome in test [7], in test [8], in test [9], in test [10], in test [11] and in test [12] was inactive. Moreover, the result in test [13], in test [14], in test [15], in test [16], in test [17] and in test [18] was inactive. In addition, the result in test [19] was inactive.
Turning to `CC(C)=CC1C(C(=O)OCc2coc(Cc3ccccc3)c2)C1(C)C` (stereo not given), the result in test [1], in test [2], in [3], in test [4], in [5] and in [6] was inactive. In addition, the result in [7], in test [8], in test [10], in test [11], in test [12] and in [14] was inactive. The result in test [16], in test [17], in test [18] and in test [19] was inactive. In addition, the AC50 in test [9] was 24.6 µM (active); in test [13] it was 20 µM (active); in test [15] it was 3.97 µM (active).
As to `COCC(C)N(C(=O)CCl)c1c(C)csc1C` (stereo not given), the result in test [1], in [2], in test [3], in test [4], in [5] and in [6] was inactive. For the same compound, the result in test [7], in [8], in [9], in [10], in test [11] and in test [12] was inactive. Moreover, the result in test [13], in [14], in [15], in test [16], in [17] and in test [18] was inactive. Besides, the outcome in [19] was inactive.
For the compound `CCN(CC)C(=O)C(C)Oc1cccc2ccccc12` (stereo not given), the outcome in [1], in test [2], in [3], in test [4], in [5] and in test [6] was inactive. The outcome in [7], in [8], in [10], in test [11], in test [12] and in test [14] was inactive. Besides, the outcome in test [16], in [17], in [18] and in test [19] was inactive. In addition, the AC50 in test [9] is 0.531 µM (active); in test [13] it was 0.148 µM (active); in test [15], 3.97 µM (active).
